Measurements as given in PubChem BioAssay AID1159580 (chemical genetic matrix, 2015).
Among all 5,500 compounds or so, about 2,000 (36%) were called active. Another 18% or so got no clear call; they are omitted. Cut-off read from the data, not from the text of the source: active = normalized growth mostly below about 0.91 (no sharp cut-off); inconclusive = no clear call, values can overlap the other calls; inactive = mostly above about 0.92. Some of the results follow.

Assay: chemical genetic growth profiling, strain panel (AID 1159580);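 note: tested at 20 µM; growth read once vehicle control cultures reached saturation at 30 °C; 1 = growth at the plate median or of vehicle wells; lower values mean less growth of the strain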
Conditions: growth OD

Measured: normalized growth

O=c1c(-c2ccc3c(c2)OCO3)coc2cc(O)ccc12
inactive: S. cerevisiae deletion strains, locus YJR043C, strain POL32, active compounds read low 1 | S. cerevisiae deletion strains, locus YJR075W, strain HOC1, active compounds read low 1.02 | S. cerevisiae deletion strains, locus YKL009W, strain mrt4, active compounds read low 0.963 | S. cerevisiae deletion strains, locus YKL068W, active compounds read low 0.994 | S. cerevisiae deletion strains, locus YKL085W, strain MDH1 (second series), active compounds read low 0.995 | S. cerevisiae deletion strains, locus YKL085W, strain MDH1, active compounds read low 0.995 | S. cerevisiae deletion strains, locus YKL160W, strain elf1, active compounds read low 0.983 | S. cerevisiae deletion strains, locus YKL190W, strain CNB1, active compounds read low 1 | S. cerevisiae deletion strains, locus YKR001C, strain vps1, active compounds read low 0.969 | S. cerevisiae deletion strains, locus YKR026C, strain gcn3, active compounds read low 0.98 | S. cerevisiae deletion strains, locus YKR091W, strain srl3, active compounds read low 0.998 | S. cerevisiae deletion strains, locus YLL001W, strain dnm1, active compounds read low 0.977 | S. cerevisiae deletion strains, locus YLL026W, active compounds read low 0.989 | S. cerevisiae deletion strains, locus YLL041C, strain sdh2, active compounds read low 0.995 | S. cerevisiae deletion strains, locus YLR027C, strain aat2, active compounds read low 0.987 | S. cerevisiae deletion strains, locus YLR039C, strain RIC1, active compounds read low 0.969 | S. cerevisiae deletion strains, locus YLR058C, strain SHM2, active compounds read low 0.994 | S. cerevisiae deletion strains, locus YLR102C, strain apc9, active compounds read low 0.987 | S. cerevisiae deletion strains, locus YLR221C, strain rsa3, active compounds read low 0.994 | S. cerevisiae deletion strains, locus YLR258W, strain gsy2, active compounds read low 0.981 | S. cerevisiae deletion strains, locus YLR262C, strain YPT6 (second series), active compounds read low 0.957 | S. cerevisiae deletion strains, locus YLR262C, strain YPT6, active compounds read low 0.994 | S. cerevisiae deletion strains, locus YLR268W, strain sec22, active compounds read low 0.981 | S. cerevisiae deletion strains, locus YLR320W, strain mms22, active compounds read low 0.957 | S. cerevisiae deletion strains, locus YLR330W, strain CHS5, active compounds read low 1 | S. cerevisiae deletion strains, locus YLR342W, strain FKS1 (second series), active compounds read low 0.981 | S. cerevisiae deletion strains, locus YLR342W, strain FKS1, active compounds read low 0.98 | S. cerevisiae deletion strains, locus YLR357W, strain rsc2, active compounds read low 0.965 | S. cerevisiae deletion strains, locus YLR370C, strain arc18, active compounds read low 1 | S. cerevisiae deletion strains, locus YLR371W, strain rom2, active compounds read low 0.981 | S. cerevisiae deletion strains, locus YLR384C, strain iki3, active compounds read low 0.971 | S. cerevisiae deletion strains, locus YLR418C, strain cdc73, active compounds read low 0.984 | S. cerevisiae deletion strains, locus YML016C, strain PPZ1, active compounds read low 0.985 | S. cerevisiae deletion strains, locus YML032C, strain rad52, active compounds read low 0.969 | S. cerevisiae deletion strains, locus YML120C, strain ndi1, active compounds read low 0.995 | S. cerevisiae deletion strains, locus YML124C, strain tub3, active compounds read low 0.976 | S. cerevisiae deletion strains, locus YMR058W, strain fet3, active compounds read low 1 | S. cerevisiae deletion strains, locus YMR078C, strain ctf18, active compounds read low 0.967 | S. cerevisiae deletion strains, locus YMR125W, strain sto1, active compounds read low 0.986 | S. cerevisiae deletion strains, locus YMR129W, active compounds read low 0.997 | S. cerevisiae deletion strains, locus YMR205C, strain PFK2, active compounds read low 0.978 | S. cerevisiae deletion strains, locus YMR223W, strain ubp8, active compounds read low 0.976 | S. cerevisiae deletion strains, locus YMR231W, strain pep5, active compounds read low 1 | S. cerevisiae deletion strains, locus YMR263W, strain SAP30, active compounds read low 1.01 | S. cerevisiae deletion strains, locus YMR307W, strain GAS1, active compounds read low 0.974 | S. cerevisiae deletion strains, locus YNL067W, strain RPL9B, active compounds read low 1.03 | S. cerevisiae deletion strains, locus YNL071W, strain lat1, active compounds read low 0.996 | S. cerevisiae deletion strains, locus YNL128W, strain TEP1, active compounds read low 1.02 | S. cerevisiae deletion strains, locus YNL153C, strain GIM3, active compounds read low 1.01 | S. cerevisiae deletion strains, locus YNL209W, strain ssb2, active compounds read low 0.987 | S. cerevisiae deletion strains, locus YNL233W, strain BNI4, active compounds read low 0.997 | S. cerevisiae deletion strains, locus YNL248C, strain rpa49, active compounds read low 0.987 | S. cerevisiae deletion strains, locus YNL250W, strain rad50, active compounds read low 0.989 | S. cerevisiae deletion strains, locus YNL271C, strain bni1, active compounds read low 0.992 | S. cerevisiae deletion strains, locus YNL298W, strain CLA4, active compounds read low 0.981 | S. cerevisiae deletion strains, locus YNL307C, strain MCK1, active compounds read low 0.948 | S. cerevisiae deletion strains, locus YNL322C, strain KRE1 (second series), active compounds read low 0.992 | S. cerevisiae deletion strains, locus YNL322C, strain KRE1, active compounds read low 0.999 | S. cerevisiae deletion strains, locus YNR049C, strain mso1, active compounds read low 0.996 | S. cerevisiae deletion strains, locus YNR052C, strain pop2, active compounds read low 0.975 | S. cerevisiae deletion strains, locus YOL006C, strain TOP1, active compounds read low 1.01 | S. cerevisiae deletion strains, locus YOL012C, strain htz1 1.06 | S. cerevisiae deletion strains, locus YOL147C, strain pex11, active compounds read low 0.976 | S. cerevisiae deletion strains, locus YOR001W, strain rrp6, active compounds read low 0.991 | S. cerevisiae deletion strains, locus YOR061W, strain CKA2, active compounds read low 0.981 | S. cerevisiae deletion strains, locus YOR069W, strain VPS5, active compounds read low 0.991 | S. cerevisiae deletion strains, locus YOR070C, strain gyp1, active compounds read low 0.99 | S. cerevisiae deletion strains, locus YOR080W, strain dia2, active compounds read low 0.981 | S. cerevisiae deletion strains, locus YOR083W, strain WHI5, active compounds read low 1 | S. cerevisiae deletion strains, locus YOR106W, strain vam3, active compounds read low 0.986 | S. cerevisiae deletion strains, locus YOR136W, strain idh2, active compounds read low 0.985 | S. cerevisiae deletion strains, locus YOR144C, strain elg1, active compounds read low 0.98 | S. cerevisiae deletion strains, locus YOR184W, strain ser1, active compounds read low 0.994 | S. cerevisiae deletion strains, locus YOR265W, strain rbl2, active compounds read low 0.991 | S. cerevisiae deletion strains, locus YOR270C, strain vph1, active compounds read low 1.02 | S. cerevisiae deletion strains, locus YOR290C, strain snf2, active compounds read low 0.958 | S. cerevisiae deletion strains, locus YOR316C, strain cot1, active compounds read low 0.976 | S. cerevisiae deletion strains, locus YPL051W, strain arl3, active compounds read low 0.99 | S. cerevisiae deletion strains, locus YPL055C, strain LGE1, active compounds read low 1.03 | S. cerevisiae deletion strains, locus YPL078C, strain atp4, active compounds read low 0.995 | S. cerevisiae deletion strains, locus YPL106C, strain sse1, active compounds read low 0.97 | S. cerevisiae deletion strains, locus YPL240C, strain hsp82, active compounds read low 0.988 | S. cerevisiae deletion strains, locus YPL241C, strain CIN2, active compounds read low 0.999 | S. cerevisiae deletion strains, locus YPR119W, strain clb2, active compounds read low 0.985 | S. cerevisiae deletion strains, locus YPR141C, strain kar3, active compounds read low 0.986 | S. cerevisiae deletion strains, locus YPR163C, strain tif3, active compounds read low 0.978 | S. cerevisiae deletion strains, locus YPR167C, strain met16, active compounds read low 0.982 | S. cerevisiae deletion strains, strain wtn01, active compounds read low 0.983 | S. cerevisiae strains, strain wild type, active compounds read low 0.995
